Laboratory results taken from PubChem BioAssay (NCATS).
Results filed as inconclusive are left out. A number with no mark means an inactive call. Active and inactive are the calls of the source. Calls follow the shape of the dose curve; as a rule, active = well fitted inhibition curve with a large enough effect; inconclusive = small, poorly fitted or top-dose-only effect; inactive = no such curve, though single readings can be large or run the other way.

These molecules were tested against Retinaldehyde dehydrogenase 3 (Homo sapiens) (UniProt P47895) (assay: qHTS for Inhibitors of the Aldehyde Dehydrogenase Family (ALDH1A3) Confirmatory screens (AID 2061311; also: nearly all actives have a fitted effect of over 60% in size)). Conditions: ALDH inhibition qHTS; series mostly up to 46 µM; activity change, negative = inhibition: at the top concentration.
% is scaled to controls: 0 for no effect and ±100 for the full control effect; potency is read from the fitted curve at half-maximal effect.

Question: How did the Potency turn out when `Cc1noc(C)c1-c1cnc(Nc2ccc(F)c(Cl)c2)c2c1CCO2` was run?
Answer: Its Potency is 31.6 µM (active).

Question: Which “activity change, negative = inhibition” value does the source give for `Cc1cc(Br)ccc1NC(=O)CCNS(=O)(=O)c1cccc2nonc12` here?
Answer: Its value is -43.9%.

Question: How did the “activity change, negative = inhibition” value turn out when `O=C(CSc1nc2ncccc2[nH]1)Nc1cc(F)ccc1F` was run?
Answer: Its value is -23.4%.

Question: `O=C(Cn1c(=O)n(Cc2cccs2)c(=O)c2cccnc21)Nc1ccccc1F` was tested. Which “activity change, negative = inhibition” value did it give?
Answer: Its value is -21.9%.

Question: `CCOc1cccc(CNC(=O)c2ccc(N3CCCC3)c(NC(=O)NCc3ccccc3)c2)c1` was tested. Which “activity change, negative = inhibition” value did it give?
Answer: Its value is 1.95%.

Question: Which “activity change, negative = inhibition” value does the source give for `CCc1nn2c(=O)c(S(=O)(=O)Nc3ccc(Cl)cc3)c(C)nc2s1` here?
Answer: Its value is -3.82%.

Question: For `CCOc1ccc(NC(=O)N2CCC(CC(=O)NCc3ccccc3)C2)cc1` (configuration not stated), which “activity change, negative = inhibition” value is on record?
Answer: The value was -20.7%.

Question: How did the “activity change, negative = inhibition” value turn out when `Cc1cc2nc3n(c(=O)c2n1CC(=O)Nc1ccc(Br)cc1F)CCC3` was run?
Answer: Its value is -4.3%.

Question: With `Cc1ccc(NC(=O)CSc2nc3ncccc3[nH]2)cc1F` as the molecule, how does the “activity change, negative = inhibition” value read?
Answer: Its value is 0.703%.

Question: `c1cnc(-c2noc(-c3nc(-c4ccc5c(c4)OCO5)no3)n2)cn1` was tested. Which “outcome” value did it give?
Answer: Its value is “inactive”.

Question: How did the “activity change, negative = inhibition” value turn out when `CCc1nn2c(=O)c(S(=O)(=O)Nc3cccc(F)c3)c(C)nc2s1` was run?
Answer: The value was 4.3%.

Question: `Cn1c(Oc2cccc(Cl)c2)nc2c1c(=O)n(Cc1ccccc1Cl)c(=O)n2C` was tested. Which Potency did it give?
Answer: The Potency was 31.6 µM (active).

Question: How did the “activity change, negative = inhibition” value turn out when `COc1ccccc1-c1cc2c(nc1OC)nc(CC1CC1)n2C` was run?
Answer: Its value is -25.2%.

Question: How did the “activity change, negative = inhibition” value turn out when `CCOC(=O)c1noc2ncnc(Nc3ccc(C)c(F)c3)c12` was run?
Answer: The value was -12.2%.

Question: How did the “activity change, negative = inhibition” value turn out when `O=C(CSc1nc(-c2cccs2)nc2cc(=O)[nH]n12)Nc1cccc(C(F)(F)F)c1` was run?
Answer: Its value is -32.5%.

Question: With `Cc1ccc(Oc2nc3c(c(=O)n(Cc4ccccc4Cl)c(=O)n3C)n2C)cc1C` as the molecule, how does the “activity change, negative = inhibition” value read?
Answer: The value was -6.92%.

Question: `Cc1cc(=O)[nH]c(CCNc2nc(-c3ccncc3)nc3c2c(C)nn3C)n1` was tested. Which “outcome” value did it give?
Answer: The value was “inactive; activator”.
